Reference: PubChem BioAssay (NCATS)
Results filed as inconclusive are left out. Values without a mark were called inactive. Activity calls are given as the source filed them. Calls follow the shape of the dose curve; as a rule, active = well fitted cell-killing curve with a large enough effect; inconclusive = small, poorly fitted or top-dose-only effect; inactive = flat fitted curve, though single readings scatter. Where a SMILES comes first, the peptide text is derived from it. Bridges are numbered along the chain shown (N, C = ends). [ ]: non-standard residue; d: D form. The star is where a group is joined. X1 = CC[C@@H](C)[C@@H](N)C1=N[C@H](C(=O)*)CS1; d(aIle) = CC[C@H](C)[C@@H](N)C(=O)O; dOrn = NCCC[C@@H](N)C(=O)O

Assay: qHTS assay to identify small molecule inhibitors of chordoma cells - UCH-2 (AID 1259356)
Settings: UCH-2 chordoma viability, CellTiter-Glo ATP luminescence, 48 h; series mostly up to 46.1 µM; activity change, negative = inhibition: at the top concentration
Text: NIH Chemical Genomics Center [NCGC]
Chordoma is a rare and slow growing tumor that can occur anywhere along the spine, from the base of the skull to the tailbone. Current treatment options for chordoma is surgery and radiation therapy for those who are not candidates for surgery. But chordomas tend to return in the same location or surrounding areas of the original tumor after surgery and/or radiation. Chemotherapy can slow down the progression of the tumor. As chordoma is slow growing, the general cytotoxic agents that kill fast growing cells are ineffective, and some patients have been reported to respond to molecularly targeted drugs.
NCATS Pharmaceutical Collection (NPC) containing approximately 3000 clinically approved and investigational drugs were used to screen at 15 concentrations in a chordoma cell lines, UCH-2, to identify small molecule compounds that can inhibit chordoma cell growth.
NCGC Assay Protocol Summary:
Human chordoma cell line UCH-2 was dispensed at 800 per well in 4uL of culture medium into white solid bottom 1536-well plates (Corning Life Sciences, Corning, NY) using a Multidrop Combi (Thermo Scientific, Waltham, MA) dispenser. The assay plates were incubated at 37 C and 5% CO2 for an overnight, and then 23nL of compounds dissolved in DMSO and positive control were transferred using a Pintool station (Wako, San Diego, CA). Compound treatment was followed by the addition of 1uL of the combination compounds (1uM Auranofin, 500nM each of Camptothecin, Doxorubicin, Rubitecan, and Topotecan) and assay medium to each well of the assay plates using Flying Reagent Dispenser (FRD, Aurora Discovery, San Diego, CA). The assay plates were incubated at 37 C and 5% CO2 for 48hr. Then 5uL of CellTiter-Glo reagent (Promega Corporation, Madison, WI) was added to each well of the assay plates using FRD. After 30min incubation at room temperature, the luminescence signal was quantified using a ViewLux plate reader (PerkinElmer, Shelton, CT).
% is scaled to controls: 0 for no effect and ±100 for the full control effect; potency is read from the fitted curve at half-maximal effect.

| SMILES | activity change, negative = inhibition | Potency |
| --- | --- | --- |
| CC[C@@H](C)[C@@H](N)C1=N[C@H](C(=O)N[C@@H](CC(C)C)C(=O)N[C@@H](CCC(=O)O)C(=O)N[C@@H](C(=O)N[C@@H]2CCCCNC(=O)[C@@H](CC(N)=O)NC(=O)[C@@H](CC(=O)O)NC(=O)[C@@H](Cc3cnc[nH]3)NC(=O)[C@@H](Cc3ccccc3)NC(=O)[C@@H]([C@H](C)CC)NC(=O)[C@@H](CCCN)NC2=O)[C@@H](C)CC)CS1 (X1-LE[d(aIle)][dK][dOrn][dI][dF][dH][dD][dN]; lactam 4-C) | -1.64% [at 20.6 µM] |  |
| Cc1cccc(C)c1NC(=O)NC1=CCCN1C | 1.67% |  |
| CCC(O)c1ccccc1 (stereo not given) | 8.52% |  |
| COC1=C(OC)C(=O)C(C/C=C(\C)CC/C=C(\C)CC/C=C(\C)CC/C=C(\C)CC/C=C(\C)CC/C=C(\C)CC/C=C(\C)CC/C=C(\C)CC/C=C(\C)CCC=C(C)C)=C(C)C1=O | -0.47% |  |
| CC/C(=C(/CC)c1ccc(OP(=O)(O)O)cc1)c1ccc(OP(=O)(O)O)cc1 | -3.05% |  |
| NC(=O)C1c2ccccc2CCc2ccccc21 | 3.12% |  |
| O=C(O)c1ccc(NC(=O)[C@H](Cc2ccc(O)cc2)NC(=O)c2ccccc2)cc1 | -3.39% |  |
| O=C(O)CCC/C=C\C[C@@H]1[C@@H](/C=C/[C@@H](O)COc2cccc(Cl)c2)[C@H](O)C[C@@H]1O | 16.7% |  |
| Cc1cc(=O)c(C(=O)N[C@@H](C(=O)N[C@@H]2C(=O)N3C(C(=O)O)=C(CSc4nnnn4C)CS[C@H]23)c2ccc(O)cc2)c[nH]1 | -3.88% |  |
| NC(=O)OCC(O)COc1ccc(Cl)cc1 (stereo not given) | 17.3% [at 20.6 µM] |  |
| NC(=O)[C@H]1O[C@@H](O)[C@H](O)[C@@H](O)[C@@H]1O | 13.4% |  |
| Cc1cccc(C)c1NC(=O)C1CCCCN1C (stereo not given) | -1.46% |  |
| NC(=O)[C@@H]1CCCN1C(=O)[C@H](Cc1cnc[nH]1)NC(=O)[C@@H]1CCC(=O)N1 | 5.86% |  |
| CC(C)CN(C[C@@H](O)[C@H](Cc1ccccc1)NC(=O)O[C@@H]1CCOC1)S(=O)(=O)c1ccc(N)cc1 | 4.66% |  |
| C[C@H]1O[C@@H](O[C@H]2[C@@H](O)C[C@H](O[C@H]3[C@@H](O)C[C@H](O[C@H]4CC[C@@]5(C)[C@H](CC[C@@H]6[C@@H]5C[C@@H](O)[C@]5(C)[C@@H](C7=CC(=O)OC7)CC[C@]65O)C4)O[C@@H]3C)O[C@@H]2C)C[C@H](O)[C@@H]1O |  | 0.116 µM (active) |
| O=C(CCCCCCCCCCCCC1CCCC1)Nc1ccc(S(=O)(=O)c2ccc(NC(=O)CCCCCCCCCCCCC3CCCC3)cc2)cc1 | -0.546% |  |
| FC(F)OC(Cl)C(F)(F)F (stereo not given) | -11% |  |
| O=C(OCc1ccccc1)c1cccnc1 | -0.469% |  |
| Cc1c(Cl)cccc1Nc1ncccc1C(=O)O | 0.813% |  |
| O=C(O)CN(CC(=O)O)CC1=CC2C(=CC1=O)Oc1cc(O)c(CN(CC(=O)O)CC(=O)O)cc1C21OC(=O)c2ccccc21 (stereo not given) | 0.66% |  |

| SMILES | activity change, negative = inhibition | Potency |
| --- | --- | --- |
| CC(=O)N[C@@H]1C(O[C@H]2O[C@H](C(=O)O)C(O)[C@H](O)[C@H]2O)[C@H](O)[C@@H](CO)O[C@H]1O[C@@H]1C(C(=O)O)O[C@@H](O[C@H]2[C@H](O)[C@@H](CO)OC(O)[C@@H]2NC(C)=O)[C@H](O)[C@H]1O (stereo not given in full) | 2.77% |  |
| CC/C=C\C/C=C\C/C=C\C/C=C\C/C=C\CCCC(=O)O | -17.6% |  |
| CC(C)(O/N=C(\C(=O)N[C@@H]1C(=O)N2C(C(=O)[O-])=C(C[n+]3ccccc3)CS[C@H]12)c1csc(N)n1)C(=O)O | 6.08% [at 20.6 µM] |  |
| COc1ccc(C(=O)CCC(=O)O)c2ccccc12 | -0.418% |  |
| O=C1/C(=C\c2cccs2)CCC/C1=C\c1cccs1 | -0.319% |  |
| COc1ccc(-c2noc(CC(=O)O)c2-c2ccc(OC)cc2)cc1 | 3.38% |  |
| CC(C)(C)NC[C@H](O)COc1ccccc1C1CCCC1 | 4.75% [at 20.6 µM] |  |
| COc1ccc2cc([C@H](C)CO)ccc2c1 | -17.5% |  |
| CCCC(=O)O | 12.4% |  |
| C=CC[C@@H]1/C=C(\C)C[C@H](C)C[C@H](OC)[C@H]2O[C@@](O)(C(=O)C(=O)N3CCCC[C@H]3C(=O)O[C@H](/C(C)=C/[C@@H]3CC[C@@H](O)[C@H](OC)C3)[C@H](C)[C@@H](O)CC1=O)[C@H](C)C[C@@H]2OC | 3.89% |  |
| O=C(O)Cc1cc(I)c(Oc2ccc(O)c(I)c2)c(I)c1 | 2.45% [at 20.6 µM] |  |
| C=CC[N@@+]12CC[C@@]34c5ccccc5N5/C=C6/[C@H]7C[C@H]8[C@@]9(CC[N@@+]8(CC=C)C/C7=C/CO)c7ccccc7N(/C=C(/[C@@H](C[C@@H]31)/C(=C\CO)C2)[C@H]54)[C@@H]69 | 7.04% [at 20.6 µM] |  |
| C[C@]12CCC(=O)C[C@@H]1CC[C@@H]1[C@@H]2CC[C@]2(C)C=CC[C@@H]12 | 16.2% |  |
| CC(C)NCC(O)COc1ccccc1-n1cccc1 (stereo not given) | -0.198% |  |
| NC(=O)OC[C@@H]1[C@H](NC(=O)/C(=N\OCC(=O)O)c2csc(N)n2)C(=O)N1S(=O)(=O)O | 2.2% |  |
| CN(C)C=Nc1c(I)cc(I)c(CCC(=O)O)c1I | 14% |  |
| O=C1[O][Bi][O]c2ccccc21 | 5.22% |  |
| COc1cc(S(C)=O)ccc1-c1nc2ncccc2[nH]1 (stereo not given) | -2.02% |  |
| COC1[C@@H](O[C@@H]2O[C@H](C)[C@@H](O[C@H]3C[C@@](C)(O)[C@H](OC(=O)CC(C)C)[C@H](C)O3)[C@H](N(C)C)[C@H]2O)[C@@H](CC=O)C[C@@H](C)[C@@H](O)/C=C/C=C/C[C@@H](C)OC(=O)C[C@H]1OC(C)=O (stereo not given in full) | -3.62% [at 20.6 µM] |  |
| CCN1\C(=C/C=C/C=C/c2sc3ccccc3[n+]2CC)Sc2ccccc21 |  | 18.3 µM (active) |
